Where “and” joins values, the source holds several entries; their conditions need not be identical. Identical values can stand only once. Results filed as inconclusive are left out. Entries that show only a call come without a potency. Calls of active or inactive are those of the source. Unless noted, calls come from the whole dose curve; as a rule, active = well fitted curve in the direction sought with a large enough effect; inconclusive = small, poorly fitted or top-dose-only effect, or another doubt; inactive = no such curve, though single readings can be large; an effect the other way counts as inactive or inconclusive.
Tests used:
[1] = molecular target: Glucagon-like peptide 1 receptor (Homo sapiens) (UniProt P43220); test: qHTS of GLP-1 Receptor Agonists: LOPAC Validation (AID 624148);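 note: luminescence from a luciferase reporter switched on by cAMP; higher luminescence signal means agonism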
Summary of the method: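 Agonism scored as increased luciferase luminescence driven by cAMP in HEK293 clones carrying GLP-1R. Cells settled 12 hours, received compound for 4-6 hr at 37 deg C, 5% CO2, and were read after 12 min detection reagent at RT.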

[2] = qHTS of Nrf2 Activators: LOPAC Validation (AID 624149)
Summary of the method: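 Luciferase signal from ARE activation, read with Steady-Glo after 30 min at room temperature. Compounds were pin-transferred onto AREc32_Fluc cells (1000/well, OPTI-MEM/5% FBS, seeded overnight) and left 24 hr at 37 deg C.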

[3] = HTS Assay for Allosteric Antagonists of the Human D2 Dopamine Receptor: Hit Validation in HTRF (AID 624455);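 note: stable D1 dopamine receptor cell line scored for blocking the D1 response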
Summary of the method: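 Inhibition of the D1-mediated response was measured by HTRF. Cells used were a line stably expressing the D1 dopamine receptor.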

[4] = qHTS Assay for Identification of Small Molecule Agonists for NFkB Signaling Pathway. (AID 624478);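 note: compounds tested together with TNF alpha at its EC50 of 10 pM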
Summary of the method: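 Compounds were added with 10 pM TNF alpha (EC50 level) to ME-180 NFkB-bla cells in low-serum Opti-MEM and incubated 5 hrs at 37 C. Beta-lactamase FRET read-out used 405 nm excitation and 460 and 530 nm emission.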

[5] = qHTS Assay for Identification of Small Molecule Antagonists for NFkB Signaling Pathway. (AID 624479; calls by dose curve;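 note: pathway stimulated with TNF alpha; potency is the fitted concentration of half-maximal effect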); conditions: NFkB pathway reporter cell assay, antagonist mode
[6] = Cell Proliferation Assay against the TMD8 Cell Line (AID 651645); conditions: TMD8 DLBCL cell line proliferation/viability; at 46.1 µM (top of the series);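 note: cells exposed to compound for 48 h before reading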
Summary of the method: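 Cell viability of the ABC DLBCL line TMD8 is measured by CellTiter-Glo luminescence following a 48-hour incubation with compound. Percent activity uses DMSO as 100% and 9.2 uM bortezomib (final) as 0%.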

[7] = Cell Proliferation Assay against the HBL1 Cell Line (AID 651646); conditions: HBL1 DLBCL cells; at 46.1 µM (top of the series);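 note: cells exposed to compound for 48 h before reading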
Summary of the method: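 CellTiter-Glo luminescence after 48 h compound exposure at 37C gives percent activity, with DMSO as 100% and 9.2 uM bortezomib final as 0%. Cells: 500 log-phase HBL1 per well, RPMI plus 5% FBS.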

[8] = Cell Proliferation Assay against the TMD8 Cell Line (Caspase readout at 16 hrs) (AID 651712); conditions: TMD8 lymphoma cells, caspase activation luminescence; note: potency is the fitted concentration of half-maximal effect
Summary of the method: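 Caspase-Glo luminescence measured apoptosis after a 16 h, 37 C compound exposure of TMD8 cells (500 cells/well, 5% FBS RPMI). DMSO set 0% and bortezomib at 9.2 uM final set 100% activity.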

[9] = qHTS assay for small molecule activators of the p53 signaling pathway (AID 651743; active = well fitted activation curve with a large enough effect in the signal ratio, not every such curve was filed as active; the % refers to the signal ratio; note: potency is the fitted concentration of half-maximal effect); conditions: HCT-116 p53RE-bla, beta-lactamase FRET ratio, 16 h; activation: stronger effect = higher value
Summary of the method: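 After 16 hours compound treatment at 37 C, HCT-116 cells stably expressing p53RE-driven beta-lactamase were loaded with LiveBLAzer B/G FRET substrate for 2 hours at room temperature. Fluorescence intensity served as the p53 activation read-out.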

[10] = qHTS assay for small molecule activators of the nuclear factor-kappa B (NF-kB) signaling pathway (AID 651749; active = well fitted activation curve with a large enough effect in the signal ratio; the % refers to the signal ratio); conditions: NF-kB-bla ME-180 cells, beta-lactamase FRET ratio, 16 h; stronger effect = higher value
Summary of the method: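 Activation measured after 16 hr compound treatment at 37C, 5% CO2, of 2,000 ME-180 cells/well stably expressing an NF-kB response element–driven beta-lactamase reporter, via FRET-disruption fluorescence.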

[11] = qHTS assay for small molecule disruptors of the mitochondrial membrane potential - 1 hr assay (AID 651754; calls by dose curve; note: nearly all actives have a fitted effect of over 35% in size)
Summary of the method: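 Mitochondrial potential in living HepG2 cells after 1 hr compound treatment at 37C was read with Mito-MPS dye added for a further 30 min. Red aggregate and green monomer fluorescence were measured; loss of potential leaves dye as cytoplasmic monomers.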

[12] = qHTS assay for small molecule disruptors of the mitochondrial membrane potential - 5 hr assay (AID 651755; calls by dose curve; note: nearly all actives have a fitted effect of over 40% in size)
Summary of the method: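 Membrane-potential dye readout: red aggregate (540 ex/590 em) versus green monomer (490 ex/535 em) fluorescence after 30 min dye loading, following 5 hr compound exposure at 37C of overnight-plated HepG2 cells.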

[13] = molecular target: Tumor necrosis factor (Homo sapiens) (UniProt P01375); test: qHTS assay to identify small molecules that stimulate Tumor Necrosis Factor-alpha (TNF-alpha) secretion (AID 651757; active = well fitted curve in the direction sought with a large enough effect in the signal ratio; the % refers to the signal ratio)
Summary of the method: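 Secreted TNF-alpha quantified by TR-FRET sandwich of two labeled anti-TNF-alpha antibodies, incubated 3 hr at room temperature. Preceded by 17 hr, 37 C compound treatment of THP-1 cells at 3000 cells/well.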

[14] = qHTS assay for environmental chemicals that activate the Aryl hydrocarbon Receptor (AhR) signaling pathway (AID 651777); conditions: 1A2-DRE human hepatoma cells, luciferase, 24 h; activation: stronger effect = higher value; note: nearly all actives have a fitted effect of over 15% in size
Summary of the method: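 Measured luciferase activity, read 30 min after One-Glo addition at room temperature, from human hepatoma cells bearing a dioxin response element–CYP1A2 promoter reporter and exposed to compound for 24 hr at 37 C.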

[15] = molecular target: Peroxisome proliferator-activated receptor alpha (Homo sapiens) (UniProt Q07869); test: qHTS assay for small molecule agonists of the peroxisome proliferator-activated receptor alpha (PPARalpha) signaling pathway (AID 651778); conditions: PathHunter PPARalpha complementation, chemiluminescence, 6 h; stronger effect = higher value
Summary of the method: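 Chemiluminescence from complemented enzyme reported PPARalpha activation in cells after 6 hr of compound treatment at 37 C. The detection reagent was incubated for 60 min at room temperature, and compounds were scored as agonists.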

[16] = molecular target: Nuclear receptor ROR-gamma (Homo sapiens) (UniProt P51449); test: qHTS assay for small molecule antagonists of the retinoid-related orphan receptor gamma (ROR-gamma) signaling pathway (AID 651802); note: nearly all actives have a fitted effect of over 60% in size; note: potency is the fitted concentration of half-maximal effect
Summary of the method: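 Luminescence (One-Glo, 30 min RT) measured 16 h after compound addition and doxycycline induction at 37C. Reporter: RORE-luciferase under TET-inducible ROR-gamma in CHO cells.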

[17] = molecular target: Tyrosine-protein kinase Yes (Homo sapiens) (UniProt P07947); test: qHTS for small molecule inhibitors of Yes1 kinase: Primary Screen (AID 686947); note: nearly all actives have a fitted effect of over 60% in size
Summary of the method: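 ADP-Glo luminescence reports ADP formed by 4 nM Yes1 phosphorylating poly(E4Y) (0.3 mg/mL) with 0.1 mM ATP for 60 min at room temperature, following 20 min compound preincubation; normalised between DMSO wells with and without enzyme.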

[18] = qHTS for small molecule inhibitors of Yes1 kinase: Counter Assay (AID 686950);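 note: no kinase present so only ADP-Glo detection of a fixed ADP amount is tested; luminescence from ADP-Glo reporting ADP in a fixed ATP and ADP mixture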
Summary of the method: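 ADP-Glo luminescence read after a 60 min room-temperature incubation of compound with an ATP/ADP mix (0.08 mM/0.02 mM) and no kinase, following a 20 min compound preincubation. Signal scaled between ATP+ADP (max) and 0.1 mM ATP-only (min) wells; Tris pH 7.5, Mg2+, DTT.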

Chain of Glucagon-like peptide 1 receptor (Homo sapiens) (P43220 whole entry, looked up): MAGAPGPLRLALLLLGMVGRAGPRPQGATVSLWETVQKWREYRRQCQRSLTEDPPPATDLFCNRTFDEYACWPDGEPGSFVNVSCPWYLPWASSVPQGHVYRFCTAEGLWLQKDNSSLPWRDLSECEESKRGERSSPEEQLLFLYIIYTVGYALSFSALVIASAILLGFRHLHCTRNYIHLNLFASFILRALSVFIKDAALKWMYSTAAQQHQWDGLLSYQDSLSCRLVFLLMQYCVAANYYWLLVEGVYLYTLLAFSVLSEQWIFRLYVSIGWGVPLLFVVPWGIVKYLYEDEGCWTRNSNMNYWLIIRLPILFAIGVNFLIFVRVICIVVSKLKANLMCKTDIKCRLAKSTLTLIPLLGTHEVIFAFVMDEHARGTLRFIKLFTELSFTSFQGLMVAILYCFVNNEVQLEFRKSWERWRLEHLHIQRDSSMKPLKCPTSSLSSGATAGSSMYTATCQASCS
Chain of Peroxisome proliferator-activated receptor alpha (Homo sapiens) (Q07869 whole entry, looked up): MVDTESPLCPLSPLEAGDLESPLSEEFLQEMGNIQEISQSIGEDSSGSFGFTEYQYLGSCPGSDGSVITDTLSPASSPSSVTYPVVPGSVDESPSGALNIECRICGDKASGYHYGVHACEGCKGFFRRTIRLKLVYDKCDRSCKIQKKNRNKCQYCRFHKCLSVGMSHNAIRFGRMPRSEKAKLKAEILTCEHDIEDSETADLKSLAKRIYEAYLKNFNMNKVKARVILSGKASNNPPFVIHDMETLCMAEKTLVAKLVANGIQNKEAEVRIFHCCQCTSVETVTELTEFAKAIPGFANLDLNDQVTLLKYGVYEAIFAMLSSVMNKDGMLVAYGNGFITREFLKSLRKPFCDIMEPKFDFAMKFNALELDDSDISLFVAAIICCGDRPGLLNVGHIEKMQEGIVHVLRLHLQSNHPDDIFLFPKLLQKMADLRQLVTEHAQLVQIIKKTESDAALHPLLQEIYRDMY
Chain of Tumor necrosis factor (Homo sapiens) (P01375 whole entry, looked up): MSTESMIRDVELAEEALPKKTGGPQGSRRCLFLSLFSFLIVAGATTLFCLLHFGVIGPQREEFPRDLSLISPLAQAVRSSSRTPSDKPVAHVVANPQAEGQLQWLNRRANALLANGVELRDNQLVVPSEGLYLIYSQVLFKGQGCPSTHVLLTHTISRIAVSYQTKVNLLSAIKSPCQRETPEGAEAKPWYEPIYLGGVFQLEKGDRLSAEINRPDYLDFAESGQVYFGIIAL
Chain of Nuclear receptor ROR-gamma (Homo sapiens) (P51449 whole entry, looked up): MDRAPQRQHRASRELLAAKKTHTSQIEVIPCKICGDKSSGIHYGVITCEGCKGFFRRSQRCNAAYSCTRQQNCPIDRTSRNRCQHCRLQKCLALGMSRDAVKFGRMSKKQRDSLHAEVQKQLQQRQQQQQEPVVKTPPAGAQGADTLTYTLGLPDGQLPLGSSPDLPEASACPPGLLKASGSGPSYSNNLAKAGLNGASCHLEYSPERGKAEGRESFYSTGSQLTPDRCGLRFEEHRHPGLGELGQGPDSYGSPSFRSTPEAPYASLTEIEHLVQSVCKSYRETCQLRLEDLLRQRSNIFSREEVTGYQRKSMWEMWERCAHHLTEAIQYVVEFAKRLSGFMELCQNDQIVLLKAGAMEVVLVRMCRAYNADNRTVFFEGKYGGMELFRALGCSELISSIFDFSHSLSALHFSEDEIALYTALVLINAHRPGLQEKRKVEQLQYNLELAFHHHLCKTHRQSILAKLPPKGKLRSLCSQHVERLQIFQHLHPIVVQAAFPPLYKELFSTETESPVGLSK
Chain of Tyrosine-protein kinase Yes (Homo sapiens) (P07947 whole entry, looked up): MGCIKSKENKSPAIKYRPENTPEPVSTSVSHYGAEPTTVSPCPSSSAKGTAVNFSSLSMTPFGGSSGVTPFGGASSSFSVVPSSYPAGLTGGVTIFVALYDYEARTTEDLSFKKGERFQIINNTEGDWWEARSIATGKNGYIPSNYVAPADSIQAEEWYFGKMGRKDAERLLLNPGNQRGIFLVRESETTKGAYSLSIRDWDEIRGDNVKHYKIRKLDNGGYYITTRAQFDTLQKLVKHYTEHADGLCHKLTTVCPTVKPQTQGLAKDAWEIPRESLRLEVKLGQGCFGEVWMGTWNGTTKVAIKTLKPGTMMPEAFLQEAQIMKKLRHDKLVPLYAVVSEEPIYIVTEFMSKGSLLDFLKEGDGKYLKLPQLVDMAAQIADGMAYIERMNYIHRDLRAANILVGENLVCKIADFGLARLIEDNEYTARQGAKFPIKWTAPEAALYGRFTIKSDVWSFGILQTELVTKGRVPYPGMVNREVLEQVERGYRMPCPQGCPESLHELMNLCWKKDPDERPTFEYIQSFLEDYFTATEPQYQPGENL

C=CCc1ccccc1OCC(O)CNC(C)C (stereo not given)
outcome [1]: inactive | outcome [2]: inactive | Potency [3]: inactive

Brc1c(NC2=NCCN2)ccc2nccnc12
outcome [1]: inactive | outcome [2]: inactive | Potency [3]: inactive

O=C(O)CN(CCOCCOCCN(CC(=O)O)CC(=O)O)CC(=O)O
outcome [1]: inactive | outcome [2]: inactive

CCn1cc(C(=O)O)c(=O)c2cc3c(cc21)OCO3
outcome [1]: inactive | outcome [2]: inactive | Potency [3]: inactive

NCCCNCCSP(=O)(O)O
outcome [1]: inactive | outcome [2]: inactive

NC(=O)c1ncn([C@@H]2O[C@H](CO)[C@@H](O)[C@H]2O)c1O
outcome [1]: inactive | outcome [2]: inactive

CCc1c(C)[nH]c2c1C(=O)C(CN1CCOCC1)CC2 (stereo not given)
outcome [1]: inactive | outcome [2]: inactive | Potency [3]: inactive

Nc1ncn([C@@H]2O[C@H](CO)[C@@H](O)[C@H]2O)c(=O)n1
outcome [1]: inactive | outcome [2]: inactive | Potency [3]: inactive | outcome [4]: inactive | Potency [5]: 16.8 µM (active) | viability (% of control) [6]: 6.56% | viability, percent of control [7]: 22.1% | Potency [8]: 14.8 µM (active) | Potency [9]: 6.31 µM (active) | activation [10]: -3.34% (inactive) and -0.684% (inactive) | Potency [11]: inactive | Potency [12]: inactive | outcome [13]: inactive | activation [14]: 5.55% (inactive) and 8.87% (inactive) | max response [15]: -2.48% (inactive) and -2.55% (inactive) | Potency [16]: 3.35 µM (active) | Potency [17]: inactive | outcome [18]: inactive

CCCCNc1c(C(=O)OCC)c(C)nc2c1cnn2CC
outcome [1]: inactive | outcome [2]: inactive | Potency [3]: inactive

C[C@]12CC[C@@H]3c4ccc(O)cc4C[C@@H](CCCCCCCCCS(=O)CCCC(F)(F)C(F)(F)F)[C@H]3[C@@H]1CC[C@@H]2O (stereo not given in full)
outcome [1]: inactive | outcome [2]: inactive | Potency [3]: inactive

CSc1ccc(C(=O)c2[nH]c(=O)[nH]c2C)cc1
outcome [1]: inactive | outcome [2]: inactive

COC(=O)C1=C(C)NC(C)=C(C(=O)OC(C)(C)CN(C)CCC(c2ccccc2)c2ccccc2)C1c1cccc([N+](=O)[O-])c1 (stereo not given)
outcome [1]: inactive | outcome [2]: inactive | Potency [3]: inactive

CN(C)C(=O)Oc1cccc([N+](C)(C)C)c1
outcome [1]: inactive | outcome [2]: inactive

CNC1(C)C2CCC(C2)C1(C)C (stereo not given)
outcome [1]: inactive | outcome [2]: inactive | Potency [3]: inactive

C[C@@H](O)[C@H]1C(=O)N2C(C(=O)O)=C(SCCN=CN)C[C@H]12
outcome [1]: inactive | outcome [2]: inactive

CCOC(=O)c1cnc2c(cnn2CC)c1NN=C(C)C
outcome [1]: inactive | outcome [2]: inactive | Potency [3]: inactive

O=C(CCNNC(=O)c1ccncc1)NCc1ccccc1
outcome [1]: inactive | outcome [2]: inactive | Potency [3]: inactive

O=C1CC2(CCCC2)CC(=O)N1CCCCN1CCN(c2ncccn2)CC1
outcome [1]: inactive | outcome [2]: inactive | Potency [3]: inactive

C[N+](C)(C)CCCCCCCCCC[N+](C)(C)C
outcome [1]: inactive | outcome [2]: inactive

CC(C)COCC(CN(Cc1ccccc1)c1ccccc1)N1CCCC1 (stereo not given)
outcome [1]: inactive | outcome [2]: inactive | Potency [3]: inactive

O=C(O)CN(CCN(CC(=O)O)CC(=O)O)CCN(CC(=O)O)CC(=O)O
outcome [1]: inactive | outcome [2]: inactive | Potency [3]: inactive

CCN1CCC[C@H]1CNC(=O)c1c(O)c(Cl)cc(Cl)c1OC
outcome [1]: inactive | outcome [2]: inactive

C#CCN(C)CCCOc1ccc(Cl)cc1Cl
outcome [1]: inactive | outcome [2]: inactive

CN(C)[C@@H]1C(=O)C(C(N)=O)=C(O)[C@@]2(O)C(=O)C3=C(O)c4c(O)ccc(Cl)c4[C@@H](O)[C@H]3C[C@@H]12
outcome [1]: inactive | outcome [2]: inactive

CCN(CC)CCNC(=O)c1ccc(NC(C)=O)cc1
outcome [1]: inactive | outcome [2]: inactive

C[C@]12CCC(=O)C=C1CC[C@@H]1[C@@H]2CC[C@@]2(C)[C@H]1CC[C@]2(O)C(=O)CO
outcome [1]: inactive | outcome [2]: inactive | Potency [3]: inactive

O=C1NCN(c2ccccc2)C12CCN(CCCC(c1ccc(F)cc1)c1ccc(F)cc1)CC2
outcome [1]: inactive | outcome [2]: inactive | Potency [3]: inactive

COCC(=O)O[C@]1(CCN(C)CCCc2nc3ccccc3[nH]2)CCc2cc(F)ccc2[C@@H]1C(C)C
outcome [1]: inactive | outcome [2]: inactive | Potency [3]: inactive

CCCNC(C)C(=O)Nc1ccccc1C (stereo not given)
outcome [1]: inactive | outcome [2]: inactive

NC1=NCC2c3ccccc3Cc3ccccc3N12 (stereo not given)
outcome [1]: inactive | outcome [2]: inactive | Potency [3]: inactive

CN(C)CC[C@@H](c1ccc(Br)cc1)c1ccccn1
outcome [1]: inactive | outcome [2]: inactive | Potency [3]: inactive

c1cc(CN2CCCCC2)cc(OCCCNc2nc3ccccc3s2)c1
outcome [1]: inactive | outcome [2]: inactive | Potency [3]: inactive

CC(=O)OCC1=C(C(=O)O)N2C(=O)[C@@H](NC(=O)Cc3cccs3)[C@H]2SC1
outcome [1]: inactive | outcome [2]: inactive | Potency [3]: inactive

CN(C)CCCN1c2ccccc2Sc2ccc(C(F)(F)F)cc21
outcome [1]: inactive | outcome [2]: inactive | Potency [3]: inactive

NC/C=C/C(=O)O
outcome [1]: inactive | outcome [2]: inactive | Potency [3]: inactive

NC(=O)N1c2ccccc2C=Cc2ccccc21
outcome [13]: inactive | Potency [16]: inactive
